Data on 39 compounds can be found in PubChem BioAssay (EPA / NIEHS).

Structures are written as SMILES. Results filed as inconclusive are left out. Calls of active or inactive are those of the source. Rule for the calls, unless noted: active = hit-call score of the fitted dose curve at least 0.9, where 1 is the maximum; inconclusive = response in the unintended direction; inactive = score below 0.9.

E-selectin (Homo sapiens), sequence (P16581 whole entry, looked up): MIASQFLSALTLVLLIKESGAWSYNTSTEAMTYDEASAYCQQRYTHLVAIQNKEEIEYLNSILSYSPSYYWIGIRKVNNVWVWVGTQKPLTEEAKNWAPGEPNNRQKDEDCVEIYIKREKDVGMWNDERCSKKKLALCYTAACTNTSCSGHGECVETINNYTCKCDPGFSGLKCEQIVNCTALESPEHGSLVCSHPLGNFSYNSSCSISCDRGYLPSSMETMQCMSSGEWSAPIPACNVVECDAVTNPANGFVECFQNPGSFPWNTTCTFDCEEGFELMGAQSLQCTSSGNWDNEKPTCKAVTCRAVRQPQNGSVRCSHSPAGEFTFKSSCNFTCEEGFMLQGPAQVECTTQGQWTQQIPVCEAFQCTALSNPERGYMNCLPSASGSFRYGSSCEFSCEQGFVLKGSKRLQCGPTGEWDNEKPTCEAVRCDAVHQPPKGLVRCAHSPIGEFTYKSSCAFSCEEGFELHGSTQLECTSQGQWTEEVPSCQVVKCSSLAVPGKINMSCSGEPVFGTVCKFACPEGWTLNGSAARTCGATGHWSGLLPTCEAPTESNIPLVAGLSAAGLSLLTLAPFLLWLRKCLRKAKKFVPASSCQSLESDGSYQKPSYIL
Retinoic acid receptor RXR-alpha (Homo sapiens), sequence (P19793 whole entry, looked up): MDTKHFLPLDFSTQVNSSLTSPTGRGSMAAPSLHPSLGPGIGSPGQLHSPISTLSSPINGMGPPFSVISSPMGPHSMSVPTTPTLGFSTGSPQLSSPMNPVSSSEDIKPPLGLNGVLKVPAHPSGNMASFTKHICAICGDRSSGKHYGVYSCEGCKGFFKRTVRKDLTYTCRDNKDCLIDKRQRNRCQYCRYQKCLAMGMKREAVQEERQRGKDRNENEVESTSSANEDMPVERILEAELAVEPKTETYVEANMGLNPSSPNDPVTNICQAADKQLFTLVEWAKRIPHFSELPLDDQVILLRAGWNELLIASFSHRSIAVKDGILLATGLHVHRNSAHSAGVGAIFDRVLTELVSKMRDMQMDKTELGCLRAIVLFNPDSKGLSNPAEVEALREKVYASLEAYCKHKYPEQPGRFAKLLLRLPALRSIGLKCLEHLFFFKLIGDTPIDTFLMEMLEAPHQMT

The target in the first assay is human RAR-related Orphan Receptor gamma (RORg), RORC (gene 6097) (UniProt P51449). Description: ATG_RORg_TRANS: Attagene TRANS-FACTORIAL HepG2 Assay for human RAR-related Orphan Receptor gamma (RORg) (AID 2283011).
human RAR-related Orphan Receptor gamma (RORg), RORC (gene 6097), sequence (P51449 whole entry, looked up): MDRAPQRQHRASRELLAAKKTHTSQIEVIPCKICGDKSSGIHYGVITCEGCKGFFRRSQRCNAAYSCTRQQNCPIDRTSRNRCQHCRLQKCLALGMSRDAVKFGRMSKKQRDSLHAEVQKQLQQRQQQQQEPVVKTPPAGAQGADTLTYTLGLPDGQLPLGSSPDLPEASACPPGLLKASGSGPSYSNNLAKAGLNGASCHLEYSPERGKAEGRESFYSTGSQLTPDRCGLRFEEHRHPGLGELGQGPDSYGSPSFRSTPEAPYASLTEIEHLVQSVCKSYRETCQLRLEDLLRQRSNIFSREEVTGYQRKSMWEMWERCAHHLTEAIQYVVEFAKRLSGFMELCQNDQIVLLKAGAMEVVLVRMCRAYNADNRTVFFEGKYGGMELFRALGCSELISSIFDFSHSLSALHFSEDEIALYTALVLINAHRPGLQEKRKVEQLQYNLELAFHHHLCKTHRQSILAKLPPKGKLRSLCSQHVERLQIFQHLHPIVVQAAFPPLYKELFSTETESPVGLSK
Conditions: not given
In outline: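 Reporter transcripts from a transfected RORg-GAL4 chimera in HepG2 cells were quantified 24 h after dosing by RT-PCR, 6-FAM labelling, HpaI digestion and capillary electrophoresis; increases over DMSO baseline were fitted.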
`CCCCCCCCCCCCCC(=O)OCC`: the compound was classed as inactive.

For `CC(CO)c1ccccc1` (stereo unspecified), the compound was called inactive.

Take `O=C1CCCCCCCCCCCC(=O)OCCO1`: the result was inactive.

Consider `CC(C)(C)c1ccc(S)cc1`, for which the outcome was inactive.

For the compound `OCCN1CCOCC1`, the outcome was inactive.

For the compound `CN(C)C(=O)Nc1ccccc1`, the compound was classed as inactive.

In the case of `c1ccc2scnc2c1`, the result was inactive.

With `CC1=C(C=O)C(C)(C)CCC1`, the outcome was inactive.

For `CC(C)OB(OC(C)C)OC(C)C`, the compound was classed as inactive.

With `CCCCOCC(C)OCC(C)O` (stereo unspecified), the result was inactive.

As to `NCCN1CCNCC1`, the result was inactive.

For the compound `Cc1cc(N)n(-c2ccccc2)n1`, the call was inactive.

As to `CCCCOC(=O)C(C)OC(=O)CCC` (stereo unspecified), the result was inactive.

`CCCCCCCCCCCCOC(C)=O`: the call was inactive.

Regarding `c1ccc2c(c1)-c1ccc3ccc4cccc5cc-2c1c3c45`, the call was inactive.

As for `O=C1OCc2ccccc21`, the compound was classed as inactive.

As to `CCNC(=S)NCC`, the compound was called inactive.

`CCCC[N+](C)(CCCC)CCCC`: the outcome was inactive.

Turning to `CC(=O)CCc1ccc(O)cc1`, the compound was classed as inactive.

With `CC(=N[Si](C)(C)C)O[Si](C)(C)C`, the compound was called inactive.

In the case of `NS(=O)(=O)c1cc(C(=O)O)c(NCc2ccco2)cc1Cl`, the result was inactive.

Regarding `CC(=O)Oc1c(C)c(C)c2c(c1C)CC[C@@](C)(CCC[C@H](C)CCC[C@H](C)CCCC(C)C)O2`, the call was inactive.

Consider `NC(N)=NC(N)=NCCc1ccccc1`, for which the result was inactive.

Take `OCC=Cc1ccccc1`: the outcome was inactive.

In the case of `c1coc(CNc2ncnc3nc[nH]c23)c1`, the outcome was inactive.

Take `C1=COCCC1`: the outcome was inactive.

Take `NC(N)=S`: the compound was classed as inactive.

Turning to `COc1ccc(OC)cc1`, the call was inactive.

As to `COc1ccccc1O`, the outcome was inactive.

Regarding `CC(C)(CO)CO`, the call was inactive.

As for `CCC(=O)OC/C=C(\C)CCC=C(C)C`, the outcome was inactive.

As to `CC(C)N(c1ccccc1)C(C)C`, the outcome was inactive.

`[O-]/[N+](=N\O)c1ccccc1`: the call was inactive.

Take `CCCO`: the compound was classed as inactive.

Regarding `CC=CC(=O)C1=C(C)C=CCC1(C)C`, the compound was classed as inactive.

For `COC(=O)c1cccc(C(=O)OC)c1`, the call was inactive.

In the case of `Nc1cc([N+](=O)[O-])ccc1C(=O)O`, the result was inactive.

Take `CC(C)=CCCC(C)=CC(=O)O`: the result was inactive.

With `Cc1ccccc1S`, the outcome was inactive.

The next assay has as its target Retinoic acid receptor RXR-alpha (Homo sapiens) (UniProt P19793). In words: ATG_RXRa_TRANS: Attagene TRANS-FACTORIAL HepG2 Assay for human Retinoid X Receptor alpha (RXRa) (AID 2283012).
Conditions: not given
In outline:
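Measures exogenous chimeric NR-GAL4 activity in transfected HepG2 liver cells after 24 h of dosing. Induced reporter mRNA was detected by RT-PCR with capillary electrophoresis, and gain of signal was analysed against DMSO.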
For the compound `O=C1OCc2ccccc21`, the outcome was inactive.

Turning to `CCCC[N+](C)(CCCC)CCCC`, the result was inactive.

On to `c1coc(CNc2ncnc3nc[nH]c23)c1`, for which the call was inactive.

For the compound `Nc1cc([N+](=O)[O-])ccc1C(=O)O`, the call was inactive.

The target of another assay is human Retinoid X Receptor beta (RXRb), RXRB (gene 6257) (UniProt P28702). In words: ATG_RXRb_TRANS: Attagene TRANS-FACTORIAL HepG2 Assay for human Retinoid X Receptor beta (RXRb) (AID 2283013).
human Retinoid X Receptor beta (RXRb), RXRB (gene 6257), sequence (P28702 whole entry, looked up): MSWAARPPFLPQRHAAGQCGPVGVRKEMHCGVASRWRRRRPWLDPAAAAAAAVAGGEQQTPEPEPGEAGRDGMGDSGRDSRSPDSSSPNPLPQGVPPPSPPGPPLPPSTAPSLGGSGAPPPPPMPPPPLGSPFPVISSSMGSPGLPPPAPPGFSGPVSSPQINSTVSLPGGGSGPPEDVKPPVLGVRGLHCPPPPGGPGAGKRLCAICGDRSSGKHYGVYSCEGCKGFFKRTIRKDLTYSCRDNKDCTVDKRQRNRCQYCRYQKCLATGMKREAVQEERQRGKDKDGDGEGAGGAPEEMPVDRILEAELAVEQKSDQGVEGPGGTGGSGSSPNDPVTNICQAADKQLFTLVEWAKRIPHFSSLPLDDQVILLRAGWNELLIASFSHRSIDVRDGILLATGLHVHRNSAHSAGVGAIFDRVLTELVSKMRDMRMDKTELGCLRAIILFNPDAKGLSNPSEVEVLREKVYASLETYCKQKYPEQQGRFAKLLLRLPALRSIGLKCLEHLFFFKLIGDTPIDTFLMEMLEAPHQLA
Conditions: not given
In outline:
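Chimeric receptor-Gal4 activity was assessed in transiently transfected human HepG2 cells after 24 h exposure. Transcripts from GAL4-UAS reporters were quantified by fluorescent RT-PCR and capillary electrophoresis, with DMSO as negative control and baseline.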
For `CC(C)(C)c1ccc(S)cc1`, the call was inactive.

On to `OCCN1CCOCC1`, for which the compound was classed as inactive.

`c1ccc2scnc2c1`: the compound was classed as inactive.

In the case of `NCCN1CCNCC1`, the AC50 was 25.3 µM (active).

In the case of `Cc1cc(N)n(-c2ccccc2)n1`, the call was inactive.

Take `CCCCCCCCCCCCOC(C)=O`: the result was inactive.

`c1ccc2c(c1)-c1ccc3ccc4cccc5cc-2c1c3c45`: the call was inactive.

Consider `CCNC(=S)NCC`, for which the result was inactive.

As for `CC(=O)CCc1ccc(O)cc1`, the call was inactive.

Take `CC(=O)Oc1c(C)c(C)c2c(c1C)CC[C@@](C)(CCC[C@H](C)CCC[C@H](C)CCCC(C)C)O2`: the outcome was inactive.

In the case of `C1=COCCC1`, the compound was classed as inactive.

Consider `CC(C)N(c1ccccc1)C(C)C`, for which the compound was called inactive.

Regarding `[O-]/[N+](=N\O)c1ccccc1`, the outcome was inactive.

As to `CC=CC(=O)C1=C(C)C=CCC1(C)C`, the call was inactive.

On to `COC(=O)c1cccc(C(=O)OC)c1`, for which the compound was classed as inactive.

With `CC(C)=CCCC(C)=CC(=O)O`, the call was inactive.

Take `Cc1ccccc1S`: the compound was classed as inactive.

The next assay deals with human Thyroid Receptor alpha (THRa1), THRA (gene 7067) (UniProt P10827). In words: ATG_THRa1_TRANS: Attagene TRANS-FACTORIAL HepG2 Assay for human Thyroid Receptor alpha (THRa1) (AID 2283014).
human Thyroid Receptor alpha (THRa1), THRA (gene 7067), sequence (P10827 whole entry, looked up): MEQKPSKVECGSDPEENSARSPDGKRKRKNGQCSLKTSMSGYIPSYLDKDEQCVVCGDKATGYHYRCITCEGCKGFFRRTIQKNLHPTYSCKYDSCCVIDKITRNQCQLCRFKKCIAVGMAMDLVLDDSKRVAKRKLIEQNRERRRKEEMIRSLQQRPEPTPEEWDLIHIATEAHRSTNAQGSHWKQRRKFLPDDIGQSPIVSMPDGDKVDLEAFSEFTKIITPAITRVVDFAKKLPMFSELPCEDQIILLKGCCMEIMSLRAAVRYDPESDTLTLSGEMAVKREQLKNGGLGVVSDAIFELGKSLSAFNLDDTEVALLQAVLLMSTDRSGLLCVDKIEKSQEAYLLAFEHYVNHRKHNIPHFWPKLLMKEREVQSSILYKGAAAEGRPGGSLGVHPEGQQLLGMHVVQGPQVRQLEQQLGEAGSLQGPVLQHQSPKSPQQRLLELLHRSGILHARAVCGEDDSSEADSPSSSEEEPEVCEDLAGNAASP
Conditions: not given
In outline:
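Transcripts from GAL4-UAS-driven reporters, measured after 24 h compound exposure by RT-PCR plus capillary electrophoresis of 6-FAM-labeled fragments, were fitted for gain of signal relative to DMSO. Cells: transiently transfected HepG2 expressing NR-Gal4 chimeras.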
As for `CCCCCCCCCCCCCC(=O)OCC`, the call was inactive.

In the case of `CC(CO)c1ccccc1` (stereo unspecified), the compound was called inactive.

For `O=C1CCCCCCCCCCCC(=O)OCCO1`, the compound was classed as inactive.

With `OCCN1CCOCC1`, the result was inactive.

On to `c1ccc2scnc2c1`, for which the compound was classed as inactive.

For `CC1=C(C=O)C(C)(C)CCC1`, the compound was classed as inactive.

With `CC(C)OB(OC(C)C)OC(C)C`, the call was inactive.

Take `CCCCOCC(C)OCC(C)O` (stereo unspecified): the outcome was inactive.

Consider `Cc1cc(N)n(-c2ccccc2)n1`, for which the compound was classed as inactive.

For `CCCCOC(=O)C(C)OC(=O)CCC` (stereo unspecified), the compound was classed as inactive.

`CC(=N[Si](C)(C)C)O[Si](C)(C)C`: the compound was classed as inactive.

`NS(=O)(=O)c1cc(C(=O)O)c(NCc2ccco2)cc1Cl`: the compound was classed as inactive.

On to `CC(=O)Oc1c(C)c(C)c2c(c1C)CC[C@@](C)(CCC[C@H](C)CCC[C@H](C)CCCC(C)C)O2`, for which the compound was classed as inactive.

`NC(N)=NC(N)=NCCc1ccccc1`: the result was inactive.

Turning to `OCC=Cc1ccccc1`, the outcome was inactive.

As for `NC(N)=S`, the compound was classed as inactive.

`COc1ccccc1O`: the call was inactive.

On to `CCC(=O)OC/C=C(\C)CCC=C(C)C`, for which the call was inactive.

Take `CC(C)N(c1ccccc1)C(C)C`: the call was inactive.

As for `Cc1ccccc1S`, the result was inactive.

Read-out in a further assay: E-selectin (Homo sapiens) (UniProt P16581)
In words: BSK_3C_Eselectin: BioMAP Diversity Plus: 3C Assay for Eselectin Biomarker Activity (AID 2283015; active = hit-call score of the fitted dose curve at least 0.9, where 1 is the maximum; inactive = score below 0.9;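 for outcome: cell surface E-selectin protein quantified by ELISA 24 h after dosing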). Particulars: primary human endothelial cells (HUVEC); actives raise or lower the signal. Summed up: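 E-selectin ELISA readout, fitted bidirectionally relative to DMSO, taken 24 h post-dosing in HUVEC cultures of the 3C system. Overt cytotoxicity tracked with sulforhodamine B staining of parallel wells.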
In the case of `OCCN1CCOCC1`, the outcome was inactive.

Regarding `c1ccc2c(c1)-c1ccc3ccc4cccc5cc-2c1c3c45`, the AC50 was 0.575 µM (active).

As for `CC(C)(CO)CO`, the result was inactive.

With `CC=CC(=O)C1=C(C)C=CCC1(C)C`, the outcome was inactive.

Read-out in a further assay: Interleukin-1 alpha (IL1a), IL1A (gene 3552)
Description: BSK_BE3C_IL1a: BioMAP Diversity Plus: BE3C Assay for Interleukin-1 alpha (IL1a) Biomarker Activity (AID 2283016; active = hit-call score of the fitted dose curve at least 0.9, where 1 is the maximum; inactive = score below 0.9). The settings on record: primary human bronchial epithelial cells; actives raise or lower the signal. Summed up:
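Signal from IL-1a ELISA, taken 24 h after chemical dosing of human bronchial epithelial cells, is compared with DMSO as baseline using bidirectional curve fitting.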
Consider `OCCN1CCOCC1`, for which the result was inactive.

In the case of `c1ccc2c(c1)-c1ccc3ccc4cccc5cc-2c1c3c45`, the outcome was inactive.

With `CC(C)(CO)CO`, the outcome was inactive.

As for `CC=CC(=O)C1=C(C)C=CCC1(C)C`, the result was inactive.

Read-out in another assay: Monocyte Chemoattractant Protein-1 (MCP1), CCL2 (gene 6347)
Description: BSK_3C_MCP1: BioMAP Diversity Plus: 3C Assay for Monocyte Chemoattractant Protein-1 (MCP1) Biomarker Activity (AID 2283017; active = hit-call score of the fitted dose curve at least 0.9, where 1 is the maximum; inactive = score below 0.9). Particulars: primary human endothelial cells (HUVEC); actives raise or lower the signal. In outline: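 MCP-1 was measured by ELISA 24 h after dosing in primary HUVEC 3C cultures and fitted in both directions relative to DMSO; cytotoxicity was checked by SRB total-protein staining in parallel wells.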
Take `OCCN1CCOCC1`: the outcome was inactive.

As for `c1ccc2c(c1)-c1ccc3ccc4cccc5cc-2c1c3c45`, the result was inactive.

Regarding `CC(C)(CO)CO`, the result was inactive.

As to `CC=CC(=O)C1=C(C)C=CCC1(C)C`, the result was inactive.

Read-out in the next assay: Monocyte Chemoattractant Protein-1 (MCP1), CCL2 (gene 6347)
Description: BSK_4H_MCP1: BioMAP Diversity Plus: 4H Assay for Monocyte Chemoattractant Protein-1 (MCP1) Biomarker Activity (AID 2283018; active = hit-call score of the fitted dose curve at least 0.9, where 1 is the maximum; inactive = score below 0.9). Particulars: primary human endothelial cells (HUVEC); actives raise or lower the signal. In outline:
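Endothelial cells from umbilical vein were treated with test chemical, then after 24 h MCP-1 levels were quantified by ELISA; endpoint values came from bidirectional fitting with DMSO as baseline of activity.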
In the case of `OCCN1CCOCC1`, the result was inactive.

Consider `c1ccc2c(c1)-c1ccc3ccc4cccc5cc-2c1c3c45`, for which the result was inactive.

On to `CC(C)(CO)CO`, for which the result was inactive.

`CC=CC(=O)C1=C(C)C=CCC1(C)C`: the outcome was inactive.

In general, AC50 refers to the concentration at which the activity in the assay is half-maximal.
